Source: PubChem BioAssay
A selection: hits, their analogues and other compounds. The true share with any hit is near 6.1%.
S2 tox: Viability Counterscreen for Primary qHTS for Inhibitors of ATXN expression; S2 cells (HEK-293 line with an ATXN2-luciferase reporter) viability, CellTiter-Fluor protease fluorescence, 24 h; AID 651635, 2014; actives 0.49% (n = 400,000); Potency, µM (highest dose often 56.7 µM), most hits filed as cytotoxic; note: nearly all actives have a fitted effect of over 40% in size
RORg inh: qHTS for inhibitors of ROR gamma transcriptional activity | Drosophila S2 Gal4-RORgamma UAS-luciferase reporter, 20 h | Potency, µM (titrated, usually from 53.6 µM), inactives show at the highest dose activity change, negative = inhibition, actives largely listed as inhibitors | actives 5.4% (n = 310,000) | AID 2551, 2010; note: % is set by controls: 0 for no effect and ±100 for the full control effect; nearly all actives have a fitted effect of over 60% in size
Target sequence (P51450 whole entry, looked up, the tested form may be a part): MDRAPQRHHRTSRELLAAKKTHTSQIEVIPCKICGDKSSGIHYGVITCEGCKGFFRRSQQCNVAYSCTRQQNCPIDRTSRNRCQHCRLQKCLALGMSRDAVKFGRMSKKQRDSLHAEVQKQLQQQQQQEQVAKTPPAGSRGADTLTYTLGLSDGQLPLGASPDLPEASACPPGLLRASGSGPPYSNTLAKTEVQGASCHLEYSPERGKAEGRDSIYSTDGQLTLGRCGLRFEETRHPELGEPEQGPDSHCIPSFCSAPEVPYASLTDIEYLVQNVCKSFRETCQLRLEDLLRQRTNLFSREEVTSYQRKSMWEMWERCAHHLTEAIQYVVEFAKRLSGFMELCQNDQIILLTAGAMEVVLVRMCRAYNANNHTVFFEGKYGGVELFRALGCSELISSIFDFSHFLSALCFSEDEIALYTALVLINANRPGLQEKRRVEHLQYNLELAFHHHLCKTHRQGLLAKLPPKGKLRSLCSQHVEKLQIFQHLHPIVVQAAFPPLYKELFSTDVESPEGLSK
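Compounds are pin-transferred onto Drosophila Schneider cells expressing a copper-inducible Gal4–ROR gamma transactivation domain fusion. After 1 hr, copper sulfate is added to 700 uM final; luciferase is read 20 hr later.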
TGFb SMAD3 inh: qHTS for Inhibitors of TGF-b. HepG2 CAGA-GFP TGF-b/SMAD3 reporter, GFP fluorescence, 18 h; TGF-beta stimulated, 500 pg/mL final. Potency, µM (series often up to 46.1 µM), for inactives: at the highest dose activity, negative = inhibition, hits mostly inhibitors. actives 1.2% (n = 410,000); note: % is set by controls: 0 for no effect and ±100 for the full control effect; nearly all actives have a fitted effect of over 65% in size
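Per well, imaged GFP fluorescence of HEPG2 CAGA-GFP cells gives the signal; cells get compound, then TGF-beta (500 pg/mL final), 18 h at 37 degrees C; %Activity versus -TGF-beta and +DMSO controls.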
Gal4-VP16 FLuc: VP16 counterscreen qHTS for inhibitors of ROR gamma transcriptional activity; Drosophila S2 Gal4-VP16 UAS-luciferase, luminescence, 20 h; Potency, µM (doses to about 53.6 µM), without a hit: at the highest dose activity, negative = inhibition, most hits filed as inhibitors; actives 3.5% (n = 310,000); AID 2546, 2010;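 note: Gal4-VP16 expression switched on by copper sulfate through the metallothionein promoter; % is set by controls: 0 for no effect and ±100 for the full control effect; nearly all actives have a fitted effect of over 50% in size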
HepG2 viability: qHTS for Inhibitors of TGF-b: Cytotox Counterscreen | HepG2 CAGA-GFP viability, ATP luminescence, 18 h | Potency, µM (doses to about 46.1 µM), without a hit: top-dose activity change, negative = cytotoxicity, most hits filed as cytotoxic | actives 0.76% (n = 410,000)
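CellTiter-Glo luminescence gave cytotoxicity after 18 hours at 37 degrees C. The cells were HepG2 CAGA-GFP in 1% FBS DMEM, stimulated with 500 pg/mL TGF-beta after compound addition. %Activity was normalised to no-cell wells (complete cell-killing) and DMSO (no toxicity), and curves were fitted and classified.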
ATXN2 expr inh: Primary qHTS for Inhibitors of ATXN expression; actives 0.72% (n = 360,000); Potency, µM (highest dose often 57 µM), for inactives: top-dose activity change, negative = inhibition, hits mostly inhibitors; AID 1745845, 2022; HEK-293 ATXN2-luciferase reporter, luminescence, 24 h; note: % is set by controls: 0 for no effect and ±100 for the full control effect; nearly all actives have a fitted effect of over 55% in size
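ATXN2-luciferase reporter cells (luciferase flanked by upstream and downstream ATXN2 gene portions) were treated 24 h at 37 °C with compounds at up to 57 uM. SteadyGlo luminescence gave expression; GF-AFC fluorescence gave viability.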
Numbers without * were called inactive; [ ] = dose if it differs, or a comment. Calls come from the whole dose curve; as a rule, active = well fitted curve in the direction sought with a large enough effect; inconclusive = small, poorly fitted or top-dose-only effect, or another doubt; inactive = no such curve, though single readings can be large; an effect the other way counts as inactive or inconclusive. Potency is the fitted concentration of half-maximal effect.

N#Cc1c(Br)n(C2OC(CO)C(O)C2O)c2ncnc(N)c12 (centres undefined) was read as S2 tox inconclusive, TGFb SMAD3 inh inconclusive, HepG2 viability -13% and ATXN2 expr inh 2.5µM*.
For CCOc1ccc(-c2nc3ccc(-c4nc5ccc(N6CCN(C)CC6)cc5[nH]4)cc3[nH]2)cc1 the results were RORg inh 2.2µM* and Gal4-VP16 FLuc inconclusive.
For CCC(C(=O)O)C1CCC(C)C(C(C)C(O)C(C)C(=O)C(CC)C2OC3(C=CC(O)[C@@]4(CC[C@](C)(C5CC[C@@](O)(CC)C(C)O5)O4)O3)C(C)CC2C)O1 (some centres undefined) the results were RORg inh 1.8µM*, Gal4-VP16 FLuc 2.2µM* and ATXN2 expr inh 7.7µM*.
Clc1ccc(-c2nc3ccc(Cl)cn3c2CN2CCCCC2)cc1 was read as S2 tox inconclusive, RORg inh 5µM*, TGFb SMAD3 inh 0%, Gal4-VP16 FLuc -23%, HepG2 viability 1% and ATXN2 expr inh 7%.
For Cc1ccc(/C=C2\C(=O)NC(=S)N(c3cccc(F)c3)C2=O)o1 the results were S2 tox inconclusive, RORg inh 11µM*, TGFb SMAD3 inh -8%, Gal4-VP16 FLuc -19% and HepG2 viability -4%.
For C[C@@H]1[C@H]2Cc3ccc(O)cc3[C@]1(C)CCN2C the results were S2 tox inactive.
For Cc1cccc(N2C(=O)NC(=O)/C(=C\c3cccn3-c3ccc(Cl)cc3)C2=O)c1 the results were S2 tox inconclusive, RORg inh inconclusive, TGFb SMAD3 inh inconclusive, Gal4-VP16 FLuc inconclusive, HepG2 viability -18% and ATXN2 expr inh inconclusive.
COCCCn1c(N)c(C(=O)OCCOC)c2nc3ccccc3nc21 was read as S2 tox inactive, RORg inh -1%, TGFb SMAD3 inh -23%, Gal4-VP16 FLuc -2%, HepG2 viability -3% and ATXN2 expr inh -11%.
C[C@]12CC[C@H](O)C[C@H]1CCC1C2CC[C@]2(C)[C@@H](c3ccc(=O)oc3)C[C@H]3O[C@]132 (some centres undefined) was read as RORg inh 9%, TGFb SMAD3 inh 7.9µM*, Gal4-VP16 FLuc 1% and HepG2 viability 6.3µM*.
C=CCC1(C(C)CCC)C(=O)N=C(S)NC1=O (centres undefined) was read as RORg inh 10µM* and Gal4-VP16 FLuc -4%.
For CC(C)(C)OOC(=O)c1ccccc1 the results were RORg inh -18% and Gal4-VP16 FLuc -7%.
For CCCN(CCC)C(=O)Cc1c(-c2ccc(Cl)cc2)nc2ccc(Cl)cn12 the results were S2 tox inconclusive and ATXN2 expr inh -1%.
`ClCCN(CCCl)/C(=C\c1ccccc1)c1ccnc2ccccc12` gave TGFb SMAD3 inh inconclusive and HepG2 viability -42%.
For O=C(CN1CCOCC1)Nc1ccc(Br)cc1C(=O)c1ccccc1 the results were S2 tox inactive, RORg inh 36%, TGFb SMAD3 inh 3%, Gal4-VP16 FLuc -6%, HepG2 viability -18% and ATXN2 expr inh -1%.
Screening O=C(O)c1cc([N+](=O)[O-])cc([N+](=O)[O-])c1O returned RORg inh -7% and Gal4-VP16 FLuc 1%.
For O=C(O)c1ccc(-c2ccc3cc(C45CC6CC(CC(C6)C4)C5)c(O)cc3c2)cc1 the results were RORg inh inconclusive and Gal4-VP16 FLuc 11µM*.
For COc1ccc(S(=O)(=O)NCCc2sc3nc(-c4ccc(C)cc4)nn3c2C)cc1F the results were TGFb SMAD3 inh inconclusive and HepG2 viability 3%.
For CC[C@@H]1[C@@H](C)O[C@@](O)([C@@H](C)[C@H](O)[C@H](C)[C@H]2OC(=O)C=CC=C[C@@H](C)[C@@H]([C@@H](C)[C@@H](O)[C@H](C)[C@@]3(O)C[C@H](O[C@H]4C[C@H](O)[C@H](O)[C@H](C)O4)[C@H](CC)[C@@H](C)O3)OC(=O)C=CC=C[C@@H]2C)C[C@H]1O[C@H]1C[C@H](O)[C@H](O)[C@H](C)O1 the results were ATXN2 expr inh 0.97µM*.
`CCC(C=C[C@@H]1OC(=O)C=C[C@H]1C)=C[C@H](C)CC=CC(C)=C[C@@H](C)C(=O)[C@@H](C)[C@H](O)[C@@H](C)CC(C)=CC(=O)O` gave RORg inh inconclusive, Gal4-VP16 FLuc 1.3µM* and ATXN2 expr inh 0.13µM*.
`CCCCC(=O)N/N=C/c1c(O)n(CCc2ccc(OC)c(OC)c2)c(=O)[nH]c1=O` gave S2 tox inactive, RORg inh -33%, TGFb SMAD3 inh -8%, Gal4-VP16 FLuc -1%, HepG2 viability -35% and ATXN2 expr inh -2%.
`O=C(N/N=C\c1ccc(COc2ccc([N+](=O)[O-])cc2)o1)c1cccc(Cl)c1` gave S2 tox inactive, RORg inh 1.8µM*, TGFb SMAD3 inh -15%, Gal4-VP16 FLuc 2.5µM*, HepG2 viability -22% and ATXN2 expr inh -19%.
`C=Cn1ccnc1P(=S)(c1nccn1C=C)C1CCCCC1` gave S2 tox inactive, RORg inh 10µM*, TGFb SMAD3 inh -4%, Gal4-VP16 FLuc inconclusive, HepG2 viability -37% and ATXN2 expr inh -1%.
`O=c1[nH]c2ccccc2n1C1CCN(C(c2ccccc2OC(F)(F)F)c2nnnn2Cc2ccccc2)CC1` (centres undefined) gave S2 tox 10µM*, TGFb SMAD3 inh 11µM*, HepG2 viability -39% and ATXN2 expr inh 18µM*.
`O=C1NC(=O)C(=Cc2cccc(OCCOc3ccccc3)c2)C(=O)N1` gave S2 tox inactive, RORg inh inconclusive, TGFb SMAD3 inh 8%, Gal4-VP16 FLuc inconclusive, HepG2 viability 0% and ATXN2 expr inh -20%.
`Cn1nc(-c2ccccc2)nc2c(=O)n(C)c(=O)nc1-2` gave TGFb SMAD3 inh 0.56µM* and HepG2 viability 1µM*.
O=c1[nH]c2ccccc2n1C1CCN(C(c2cccs2)c2nnnn2Cc2ccccc2)CC1 (centres undefined) was read as TGFb SMAD3 inh inconclusive, HepG2 viability -31% and ATXN2 expr inh inconclusive.
Screening CN1CCN(c2ccc([N+](=O)[O-])c(N/N=C3\CN4CCC3CC4)c2)CC1 returned S2 tox 10µM*, RORg inh -16%, TGFb SMAD3 inh 8%, Gal4-VP16 FLuc -11%, HepG2 viability -22% and ATXN2 expr inh -7%.
